Consider eight compounds from PubChem BioAssay (NCI).

A short description of this assay: NCI Yeast Anticancer Drug Screen. Data for the mgt1 strain (AID 153). The note with it: S. cerevisiae mgt1 mutant growth inhibition, stronger effect = higher value. As for the experimental part:
Growth inhibition of yeast strains with defined genetic alterations is measured as a screen for potential anti-cancer activity. Selected strains with alterations in DNA damage repair or cell cycle control were exposed to compounds and growth inhibition was measured relative to vehicle treated controls. The strain used in this assay is mgt1

Compounds without any hit were thinned out: in the full panel of roughly 79,000, 15% have a hit. A number with no mark means an inactive call. Activity calls are given as the source filed them. Cut-off read from the data, not from the text of the source: active = growth inhibition above about 70%; inactive = the rest.

For the compound `c1ccc2c(c1)sc1cc3ccncc3cc12`, the growth inhibition (at 1.2 µM) was -2%; the growth inhibition (at 3.7 µM) is -3%; the growth inhibition (at 11.0 µM) is -2%; the growth inhibition (at 33.0 µM) was 11%; the growth inhibition (at 100.0 µM) was 94% (active).

In the case of `NC(=S)N/N=C\c1nccc2ccccc12`, the growth inhibition by setting is: (at 1.2 µM) -2%; (at 3.7 µM) -6%; (at 11.0 µM) 21%; (at 33.0 µM) 97% (active); (at 100.0 µM) 99% (active).

Take `CC1OCC2OC(C)OC(C3C4=C(CC(C)(C)CC4=O)OC4=C3C(=O)CC(C)(C)C4)C2O1` (stereo not given): the growth inhibition was -1% (at 1.2 µM); 2% (at 3.7 µM); 2% (at 11.0 µM); 2% (at 33.0 µM); 21% (at 100.0 µM).

As for `CCOc1ccc2c(c1)c(CC(=O)O)cn2C`, the growth inhibition (at 1.2 µM) is -3%; the growth inhibition (at 3.7 µM) is -6%; the growth inhibition (at 11.0 µM) was 1%; the growth inhibition (at 33.0 µM) is 18%; the growth inhibition (at 100.0 µM) is 51%.

With `COc1cc(CC2CC(c3ccc4c(c3)OCO4)OC2=O)cc(OC)c1OC` (stereo not given), the growth inhibition was -1% (at 1.2 µM); 1% (at 3.7 µM); 1% (at 11.0 µM); 1% (at 33.0 µM); 6% (at 100.0 µM).

Take `O=C1C=CC(=O)N1c1ccc2c(c1)Cc1cc(NC(=O)C(F)(F)F)ccc1-2`: the growth inhibition (at 1.2 µM) is 11%; the growth inhibition (at 3.7 µM) is 20%; the growth inhibition (at 11.0 µM) is 31%; the growth inhibition (at 33.0 µM) was 57%; the growth inhibition (at 100.0 µM) was 77% (active).

For the compound `CCC[CH2][Ge]([CH2]CCC)([CH2]CCC)[O]C(=O)C(OC)c1ccccc1` (stereo not given), the growth inhibition was -2% (at 1.2 µM); -1% (at 3.7 µM); 1% (at 11.0 µM); 58% (at 33.0 µM); 99% (active) (at 100.0 µM).

For the compound `S=C(N/N=C/c1ccccn1)Nc1ccc(Cl)cc1`, the growth inhibition is -7% (at 1.2 µM); -7% (at 3.7 µM); 9% (at 11.0 µM); 16% (at 33.0 µM); 59% (at 100.0 µM).
